This is an account of results in PubChem BioAssay (NCI).

The panel holds about 83,000 compounds, 20% with a hit somewhere; the sample as a whole holds those more often.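 Compound tested at a single concentration for 48 hours in 96-well plates; a percent growth value below 10 was scored as active.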 A number with no mark means an inactive call. Calls of active or inactive are those of the source.

Among the test systems are SK-MEL-2 melanoma; EKVX NSCLC; SN12C renal; UO-31 renal; TK-10 renal; ACHN renal; CAKI-1 renal; A498 renal; CCRF-CEM leukemia; MOLT-4 leukemia.
Test in all cases: NCI-60 one-dose screen, 48 h (100 = growth as untreated, 0 = no growth, -100 = all killed)
What all share (conditions): 10 µM unless noted

With `CC1(C)C(=O)/C(=C\c2ccco2)C[C@]2(C)[C@H]3CC[C@@H]4[C@@H](C(=O)/C=C/c5ccco5)CC[C@@]4(C)[C@]3(C)CC[C@@H]12`, the growth in the experiment on SK-MEL-2 melanoma was -0.219% (active); in the experiment with EKVX NSCLC, 105%; in the experiment on SN12C renal, 87.2%; in the experiment on UO-31 renal it was 58.9%; in the experiment with TK-10 renal, 107%; with ACHN renal, 19.3%. Further, the growth is 53.9% in the experiment on CAKI-1 renal, 91.3% in the experiment with A498 renal, 50.6% in the experiment with CCRF-CEM leukemia and 68.3% with MOLT-4 leukemia.
On to `C=C(C)[C@@H]1CC[C@]2(CN)CC[C@]3(C)[C@H](CC[C@@H]4[C@@]5(C)CCC(=O)NC(C)(C)[C@@H]5CC[C@]43C)[C@@H]12`, for which the growth with SK-MEL-2 melanoma was 98.8%; in the experiment on EKVX NSCLC, 87.3%; with SN12C renal it was 65.6%; in the experiment on UO-31 renal, 58.9%; in the experiment with TK-10 renal it was 114%; in the experiment on ACHN renal, 69.1%. The growth in the experiment with CAKI-1 renal is 59.9%; in the experiment with A498 renal it was 96.2%; in the experiment on CCRF-CEM leukemia it was 20.9%; in the experiment on MOLT-4 leukemia it was 21.5%.
In the case of `C=C(C)[C@@H]1CC[C@]2(C)[C@H](CC[C@@H]3[C@H]4[C@H]5OC[C@@]4(CCC5(C)C)CC[C@]32C)[C@@]1(C)CCCN`, the growth with SK-MEL-2 melanoma was 101%; with EKVX NSCLC it was 71.2%; in the experiment on SN12C renal, 75.6%; with UO-31 renal it was 63.8%; in the experiment on TK-10 renal it was 130%; in the experiment with ACHN renal, 59%. Besides, the growth is 3.89% (active) in the experiment with CAKI-1 renal, 118% with A498 renal, 51.8% in the experiment on CCRF-CEM leukemia and 10.5% in the experiment on MOLT-4 leukemia.
Turning to `Cc1ccc2c(c1)c1nc3cc(C)c(C)cc3nc1n2CCN(C)C`, the growth in the experiment on SK-MEL-2 melanoma is 35.8%; in the experiment on EKVX NSCLC it was 19.7%; in the experiment on SN12C renal, 13.5%; in the experiment on UO-31 renal, -10.4% (active); in the experiment with TK-10 renal, 27.7%; in the experiment on ACHN renal it was -0.699% (active). Further, the growth is 2.44% (active) in the experiment with CAKI-1 renal, 35.7% in the experiment with A498 renal, 26.4% in the experiment with CCRF-CEM leukemia and 8.57% (active) with MOLT-4 leukemia.
`Cc1cccc2c1NC(=O)[C@@]21[C@H](C(=O)c2ccccc2)[C@]2(C(=O)Nc3ccccc32)[C@H]2CCCN21`: the growth was 18.1% [100 µM] in the experiment on SK-MEL-2 melanoma; 30.6% [100 µM] with EKVX NSCLC; 10.3% [100 µM] in the experiment on SN12C renal; 30.5% [100 µM] in the experiment on UO-31 renal; 39% [100 µM] in the experiment on TK-10 renal; 5.91% [100 µM] (active) with ACHN renal. In addition, the growth with CAKI-1 renal was 11.6% [100 µM]; in the experiment with A498 renal, 39.8% [100 µM]; in the experiment on CCRF-CEM leukemia, 5.86% [100 µM] (active); with MOLT-4 leukemia it was 12.3% [100 µM].
For the compound `CCc1cccc(CC)c1NC(=O)c1sc2nc3c(cc2c1N)CCCC3`, the growth is 56.3% in the experiment on SK-MEL-2 melanoma; 88.9% in the experiment on EKVX NSCLC; 83.5% in the experiment on SN12C renal; 57.7% with UO-31 renal; 90.5% in the experiment on TK-10 renal; 71.8% with ACHN renal. Besides, the growth was 64.6% in the experiment on CAKI-1 renal, 40.2% with A498 renal, 60.7% in the experiment with CCRF-CEM leukemia and 61.9% in the experiment with MOLT-4 leukemia.
`CC(=O)O[C@H]1CC[C@]2(C)[C@H]3C(=O)C=C4[C@@H]5C[C@](C)(C(=O)N6CCCNCC6)CC[C@]5(C)CC[C@@]4(C)[C@]3(C)CC[C@H]2C1(C)C`: the growth was 96.2% with SK-MEL-2 melanoma; 54.8% with EKVX NSCLC; -82.1% (active) with SN12C renal; -85.5% (active) in the experiment on UO-31 renal; -14.3% (active) with TK-10 renal; -100% (active) in the experiment on ACHN renal. In addition, the growth is -99.3% (active) with CAKI-1 renal, 74.1% with A498 renal, -31.5% (active) in the experiment with CCRF-CEM leukemia and -23.6% (active) in the experiment on MOLT-4 leukemia.
Regarding `CC1(C)c2ccccc2C(=O)C1(Br)Cc1ccccc1` (stereo not given), the growth is 103% with SK-MEL-2 melanoma; 94.5% in the experiment with EKVX NSCLC; 95.4% with SN12C renal; 56.6% in the experiment with UO-31 renal; 105% in the experiment with TK-10 renal; 87.7% with ACHN renal. The growth with CAKI-1 renal was 50.5%; in the experiment with A498 renal, 89.7%; in the experiment with CCRF-CEM leukemia, 26.4%; with MOLT-4 leukemia, 16.4%.
As for `O=C(NO)c1ccc(Cn2c(=O)n(CCc3ccc(O)cc3)c(=O)c3ccccc32)cc1`, the growth with SK-MEL-2 melanoma was 74.5%; in the experiment on EKVX NSCLC it was 76.7%; in the experiment with SN12C renal, 79%; in the experiment on UO-31 renal, 88.6%; in the experiment with TK-10 renal it was 84.7%; in the experiment with ACHN renal, 91.1%. Also, the growth in the experiment with CAKI-1 renal is 95.2%; with A498 renal, 45.7%; in the experiment on CCRF-CEM leukemia, 9.36% (active); in the experiment on MOLT-4 leukemia it was 15.9%.
For `CC(=O)O[C@@H]1CCN2C(=O)N(C)c3ccccc3[C@@H]2C1`, the growth is 102% in the experiment on SK-MEL-2 melanoma; 114% in the experiment with EKVX NSCLC; 98.9% in the experiment with SN12C renal; 94.5% with UO-31 renal; 99.6% in the experiment on TK-10 renal; 98.6% in the experiment with ACHN renal. Also, the growth is 95.3% with CAKI-1 renal, 114% in the experiment with A498 renal, 105% in the experiment with CCRF-CEM leukemia and 99.6% with MOLT-4 leukemia.
As to `C=C(C)[C@@H]1CC[C@]2(/C=N/Nc3ccncc3)CC[C@]3(C)[C@H](CC[C@@H]4[C@@]5(C)CCCNC(C)(C)[C@@H]5CC[C@]43C)[C@@H]12`, the growth in the experiment on SK-MEL-2 melanoma is 110%; in the experiment on EKVX NSCLC it was 99.5%; in the experiment on SN12C renal, 85.2%; with UO-31 renal, 85%; in the experiment on TK-10 renal it was 120%; in the experiment on ACHN renal it was 100%. The growth is 74.7% in the experiment on CAKI-1 renal, 83.8% in the experiment on A498 renal, 67.1% in the experiment on CCRF-CEM leukemia and 58% in the experiment with MOLT-4 leukemia.
